The list shows a part of the results. Active and inactive are the calls of the source.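 How the source made its calls: active means superoxide signal below 65% of the plate average of sample wells; inactive means the rest.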
Test: superoxide lowering in aged yeast cells, confirmation, cherry picked compounds (AID 434994);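 further: cells aged with compound for 7 days at 30 degrees C before staining; 100% equals mean DHE fluorescence of all compound wells on the plate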
Settings: S. cerevisiae aging, superoxide DHE fluorescence; at 10 µM; stronger effect = lower value

Superoxide response (% of plate), inactive:
COc1ccc(NC(C)=O)cc1NC(=O)CN1CCN(c2ccccn2)CC1 103%
Cc1ccc(NC(=O)Cn2nc(C)c3ccccc3c2=O)c(C)c1 114%
Cc1ccc(-c2nc(CS(=O)CC(=O)N3CCN(c4ncccn4)CC3)c(C)o2)cc1 (stereo not given) 92.5%
Cc1ccc(C23CC4CC(CC(C(=O)NCC(=O)O)(C4)C2)C3)cc1 106%
CC(=O)C[C@@H](O)CC(=O)[C@H]1OC(=O)CCCCCCc2ccccc21 103%

From PubChem BioAssay AID434994 (NMMLSC, 2010)
